Test results from PubChem BioAssay AID1159580 (chemical genetic matrix, 2015).
The campaign covered roughly 5,500 compounds. About 2,000 (36%) were called active. About 18% were inconclusive and are not listed. The list shows a part of the results. A number with no mark means an inactive call. Rule as the data show it: active = normalized growth mostly below about 0.91 (no sharp cut-off); inconclusive = no clear call, values can overlap the other calls; inactive = mostly above about 0.92. Where a SMILES comes first, the peptide text is derived from it. [ ]: non-standard residue; d: D form. Orn = NCCC[CH](N)C(=O)O

Test: chemical genetic growth profiling, strain panel (AID 1159580);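 also: tested at 20 µM; growth read once vehicle control cultures reached saturation at 30 °C; 1 = growth at the plate median or of vehicle wells; lower values mean less growth of the strain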
Conditions: S. cerevisiae deletion strains, growth OD

Row | SMILES | normalized growth (locus YAL040C, strain CLN3, active compounds read low) | normalized growth (locus YCL061C, strain MRC1 (second series), active compounds read low) | normalized growth (locus YDR363W, strain ESC2, active compounds read low) | normalized growth (locus YER002W, strain NOP16, active compounds read low) | normalized growth (locus YMR263W, strain SAP30, active compounds read low) | normalized growth (locus YMR307W, strain GAS1, active compounds read low) | normalized growth (locus YNL175C, strain NOP13, active compounds read low) | normalized growth (locus YNL197C, strain WHI3, active compounds read low) | normalized growth (locus YNL224C, strain SQS1, active compounds read low) | normalized growth (locus YNL322C, strain KRE1, active compounds read low) | normalized growth (locus YOR083W, strain WHI5 (second series), active compounds read low) | normalized growth (locus YOL012C, strain htz1)
1 | CC(C)[C@@H]1NC(=O)[C@H](CCCCN)NC(=O)[C@@H](Cc2c[nH]c3ccccc23)NC(=O)[C@H](Cc2ccc(O)cc2)NC(=O)[C@H](C)N(C)C(=O)[C@H](Cc2ccccc2)NC1=O | 0.981 | 0.988 | 0.995 | 1.01 | 0.994 | 0.879 (active) | 0.988 | 0.988 | 1 | 0.984 | 0.989 | –
2 | CC(C)CC1NC(=O)C(CCCN)NC(=O)C(C(C)C)NC(=O)C(Cc2ccc(O)cc2)NC(=O)C(CCC(=O)O)NC(=O)C(CC(=O)O)NC(=O)C(Cc2ccccc2)NC(=O)C(Cc2ccccc2)NC(=O)C2CCCN2C(=O)C(Cc2ccccc2)NC1=O (configuration not stated) (cyclo(DEYV[Orn]LFPFF); configuration not given here) | – | – | – | – | – | – | – | – | – | – | – | 0.202
